Several values for one entry are separate records, joined by “and”; a condition that tells them apart may be missing. Identical values can stand only once. Inconclusive results are not listed. Activity calls are given as the source filed them. Calls come from the whole dose curve.
Target: Neuropeptide S receptor (Homo sapiens) (UniProt Q6W5P4)
Test: Confirmation Concentration-Response Assay for Antagonists of the Neuropeptide S Receptor: cAMP Signal Transduction, SAR for Probe
Conditions: CHO-NPSR cells, cAMP TR-FRET, antagonist mode; series mostly up to 47.8 µM; activity change, negative = inhibition: at the top concentration
From the text: NIH Chemical Genomics Center [NCGC] NIH Molecular Libraries Probe Production centers Network [MLPCN] MLPCN Grant: X01-DA026210-01 Assay Submitter (PI): Heilig, Markus Alexander NCGC Assay Overview: Neuropeptide S receptor (NPSR), previously known as GPR154, is a recently de-orphanized G protein coupled receptor. Its endogenous ligand is the 20 amino acids peptide Neuropeptide S (NPS). […] NPS and its receptor are found in various tissues. Specifically they are highly expressed in brain areas that have been implicated in modulation of arousal, stress and anxiety. Central administration of NPS in mice produces an unusual profile of activity by inducing wakefulness and arousal, while at the same time suppressing anxiety. Therefore, NPSR may represent a novel drug target for the treatment of sleep and anxiety disorders. To identify NPSR antagonists, we developed a cell-based cAMP assay. NPS can stimulate the production of cAMP in Chinese hamster ovary cells stably expressing NPS receptor. This change in intracellular cAMP level can be detected by a homogeneous LANCE cAMP assay based on the TR-FRET (time resolved fluorescence resonance energy transfer) between a europium-labeled cAMP tracer complex and a cAMP-specific antibody labeled with Alexa Fluor 647. The europium-labeled cAMP tracer complex is formed by the tight interaction between Biotin-cAMP (b-cAMP) and streptavidin labeled with Europium-W8044 chelate (Eu-SA). Light pulse at 320 nm excites the europium of the cAMP tracer and the energy emitted is transferred to the Alexa molecule bound to the cAMP antibody, generating a TR-FRET signal at 665 nm. Residual energy from the europium will produce a light at 620 nm. The native unlabeled cAMP from cell lysates competes with the europium-cAMP tracer for antibody binding and reversely reduces the emission signal of Alexa by interrupting FRET between the two labeled molecules. Both emission signals from the FRET donor (620 nm) and the acceptor (665 nm) can be detected by a plate reader in the TRF mode. Expression of result in fluorescence ratio (665 nm/620 nm) helps to normalize differences due to cell density and reagent dispensing. This assay was successfully optimized to a 1536-well plate format. Select compounds from the primary screen (AID 1461) were chosen for confirmation based on potency, efficacy, SAR, and activity across other assays in PubChem and at NCGC. Other compounds are analogs of active compounds from the primary screen.
NCGC Assay Protocol Summary: A Chinese hamster ovary (CHO) cell line stably expressing the NPS receptor (CHO-NPSR) was obtained from Dr. Heilig lab at NIAAA and maintained in F-12 Kaighn's media (Invitrogen, Carlsbad, CA, 21127) supplemented with 10 % FBS, 100 units/ml penicillin, 100 ug/ml streptomycin and 250 ug/ml geneticin at 37C, 5% CO2 in a humidified atmosphere. Before the assay, aliquots of cells were frozen and stored at -135C. The assay was performed in 1536-well format. Data are reported for both the ratio of the two emission wavelengths, and also for the component 'donor' channel, Em2=620. […] IC50 values were determined from concentration-response data modeled with the standard Hill equation. NPS 1536-well assay protocol: (1) Fresh or frozen CHO-NPSR cells were suspended in F-12 Kaighn's media supplemented with 10 % FBS, 100 units/ml penicillin and 100 ug/ml streptomycin. Cells were plated at 4 ul/well (1200 cells) to white, tissue culture treated 1536-well plates, and then cultured at 37C, 5 % CO2 for 16 to 30 hours. (2) Add 23 nl/well of compound in DMSO solution. The final titration for each compound was between 0.6 nM and 46 uM. (3) Add 1 ul of stimulation reagent (1X HBSS buffer, 5 mM HEPES, 0.1% BSA, 500 uM RO-201724 (Sigma-Aldrich, B8279), 1.5% Alexa 647-labeled anti-cAMP antibody (from Perkin Elmer), 100 nM NPS) (4) Incubation at 37C, 5 % CO2 for 60 min. (5) Add 1 ul/well detection reagent. […]

Chain of Neuropeptide S receptor (Homo sapiens) (Q6W5P4 whole entry, looked up): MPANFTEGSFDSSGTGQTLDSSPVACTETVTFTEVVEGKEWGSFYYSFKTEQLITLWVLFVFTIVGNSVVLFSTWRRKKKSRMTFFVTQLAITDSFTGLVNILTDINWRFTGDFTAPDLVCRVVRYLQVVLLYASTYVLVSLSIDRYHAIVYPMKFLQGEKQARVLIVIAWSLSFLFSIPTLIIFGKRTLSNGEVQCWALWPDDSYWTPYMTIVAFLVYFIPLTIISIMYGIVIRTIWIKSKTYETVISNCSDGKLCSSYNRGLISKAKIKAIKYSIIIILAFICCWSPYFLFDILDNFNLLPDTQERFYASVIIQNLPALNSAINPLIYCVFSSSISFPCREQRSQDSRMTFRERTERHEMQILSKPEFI

SMILES | Potency | activity change, negative = inhibition
S=P(c1ccccc1)(c1ccccc1)c1c(-c2ccccc2)[nH]c2ccccc12 | 31.5 µM (active) | 
Cc1c(P(=S)(c2ccccc2)c2ccccc2)[n+]2ccccc2n1CCCc1ccccc1 | 0.772 µM (active) | 
Cc1c(P(=S)(c2ccccc2)c2ccccc2)c2ccccc2n1C | 31.5 µM (active) | 
Cc1nc2ccccn2c1P(=S)(c1ccccc1)c1ccccc1 | 25 µM (active) | 
Cc1c(P(=S)(c2ccccc2)c2ccccc2)[n+]2ccccc2n1Cc1ccccc1 | 1.99 µM (active) | 
Cc1[nH]c2ccccc2c1P(=S)(c1ccccc1)c1ccccc1 | 39.7 µM (active) | 
S=P(c1ccccc1)(c1ccccc1)c1c[n+](Cc2ccccc2)c2ccccn12 | 9.96 µM (active) | 
Cn1c(-c2ccccc2)c(P(=S)(c2ccccc2)c2ccccc2)c2ccccc21 |  | -21% (inactive)
Cc1c(P(=S)(c2ccccc2)c2ccccc2)[n+]2ccccc2n1C | 2.23 µM (active) and 4.87 µM (active) | 
Cc1c(P(=S)(c2ccccc2)c2ccccc2)[n+]2ccccc2n1CCc1ccccc1 | 2.5 µM (active) | 
Cc1c(P(=S)(c2ccccc2)c2ccccc2)[n+]2ccccc2n1C/C=C/c1ccccc1 | 0.387 µM (active) | 

Reference: PubChem BioAssay AID2568 (National Center for Advancing Translational Sciences (NCATS), 2010)
